About 600 (50%) of roughly 1,200 compounds were called active. The set was probably picked from earlier hits. Some of the results follow. Entries with a potency or affinity are not part of this list. Unmarked numbers belong to inactive results. No stated cut-off is given here; in the data, active means inhibition above about 42%; inactive means the rest.

The target in this assay is SUMO-conjugating enzyme UBC9 (Homo sapiens) (UniProt P63279). Put plainly: blockers of UBC9-mediated SUMO conjugation – biochemical, AlphaScreen, SUMOylation inhibitor project, confirmation (AID 2018). As to conditions: AlphaScreen in vitro SUMOylation assay; at 35 µM; stronger effect = higher value. Background: Bead proximity is the source of the signal in Alpha formats.
Sequence of SUMO-conjugating enzyme UBC9 (Homo sapiens) (P63279 whole entry, looked up): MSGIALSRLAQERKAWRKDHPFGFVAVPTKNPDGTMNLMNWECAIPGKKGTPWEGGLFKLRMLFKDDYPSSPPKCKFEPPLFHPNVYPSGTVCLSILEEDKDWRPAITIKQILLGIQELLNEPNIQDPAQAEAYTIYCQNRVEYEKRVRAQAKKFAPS
Regarding `Cc1cccc(NC(=O)CC2Nc3cccc4cccc(c34)NC2=O)c1` (configuration not stated), the inhibition (commonly the drop in the measured response relative to a control, in per cent) was 28.8%. The figure for `COc1ccccc1C1Nc2cccc3cccc(c23)N1` is 77.6% (active); for `CN1C(=O)N(C)c2ccc(C=O)c3cccc1c23` it is 22.2%; for `COc1ccc(-n2c(N)c(C(=O)NCC3CCCO3)c3nc4ccccc4nc32)c(OC)c1` (configuration not stated) it is -13.9%. `NN1C(=O)/C(=C\c2ccco2)SC1=S`: the inhibition is 56% (active). The figure for `O=C(NC1(O)C(=O)c2ccccc2C1=O)c1ccc(C(F)(F)F)cc1` is 101% (active); for `O=C(Nc1ccc(Cl)c(Cl)c1)Nn1cnnc1` it is -10.6%; for `COc1ccc(CCNC(=O)c2ccc3nc(-c4ccco4)c(-c4ccco4)nc3c2)cc1OC` it is 73.3% (active). The figure for `Cc1[nH][nH]c(=O)c1C(c1ccc(-c2ccc(F)cc2)o1)c1c(C)[nH][nH]c1=O` is 59.6% (active); for `COc1ccc(C=Nc2ccc3[nH]ncc3c2)c(O)c1` it is 19.3%. The figure for `O=C1NNC(c2ccccc2)=N/C1=C\c1ccccc1Cl` is 101% (active); for `CCN(CC)S(=O)(=O)c1cc(C)ccc1SC` it is -1%; for `COc1ccc(CC2S/C(=N/N=C/c3ccccc3O)NC2=O)cc1` (configuration not stated) it is 19%. As to `N#Cc1c(N)n(CCOC(=O)c2ccc(Cl)cc2)c2nc3ccccc3nc12`, the inhibition is -17.7%.

For the compound `CCc1ccc2c(c1)C(NC(C)=O)C(=O)N2CCN1CCOCC1` (configuration not stated), the inhibition was 96.7% (active). The figure for `C[C@@H]1CN=C2N(CCNC(=O)CCC3CCCCC3)[C@H](Cc3ccc(O)cc3)CN21` is 6%; for `CCN(Cc1cc(=O)n2ccsc2n1)c1cccc2ccccc12` it is 25.6%; for `S=C(Nc1ccc2nc(-c3ccccn3)c(-c3ccccn3)nc2c1)N1CCOCC1` it is 3.8%.

As to `CN(C)c1cc(Nc2cccc(O)c2)c([N+](=O)[O-])c2nonc12`, the inhibition is 43.3% (active). The figure for `O=C(Nc1ccc2nsnc2c1)N1CCCCC1` is 2.3%; for `O=C(N/N=C/c1ccc(N2CCOCC2)cc1)c1ccccc1NS(=O)(=O)c1cccs1` it is 17.4%; for `COc1cccc(C(=O)Nc2cccc(C(=O)NC3=NN(c4c(Cl)cc(Cl)cc4Cl)C(=O)C3)c2)c1` it is 101% (active). The figure for `COc1ccccc1NC(=O)Nc1ccnn1Cc1cccs1` is 16.5%; for `CC(=O)c1ccc(N2CCN(C(=O)c3cccs3)C(C)C2)c(F)c1` (configuration not stated) it is 14.2%. The figure for `CC(C)N(C(=O)Nc1ccc2nccnc2c1)C(C)C` is 44.2% (active); for `COc1ccccc1/C=C/CN1CCN(c2ccccc2)CC1` it is 29.6%; for `COc1ccc(NC(=O)N2c3ccc(OC)cc3C(C)=CC2(C)C)cc1` it is 28.1%. `COc1ccc(-c2csc(CCN3N=C(C)CC3=O)n2)cc1`: the inhibition is 53.9% (active). The figure for `Cc1ccc(N/N=C2\CC(=O)c3ccccc32)cc1Cl` is 78.3% (active); for `CC(Nc1cccc2ccccc12)C(=O)N/N=C/c1ccccn1` (configuration not stated) it is -4.4%; for `Cc1oc2c(c(C)cc3oc(=O)c(CC(=O)N[C@H](C(=O)O)C(C)C)c(C)c32)c1C` it is 10.7%. The figure for `COCCN=c1scc(-c2ccco2)n1/N=C/c1ccc(O)c(O)c1O` is 82.6% (active).

As for `Nc1ccc2nn(-c3cccc4ccccc34)nc2c1`, the inhibition is 43.5% (active). As for `CCOC(=O)C1=C(C)NC(=O)CC1c1cc2c(cc1[N+](=O)[O-])OCO2` (configuration not stated), the inhibition was 14.6%. The figure for `CCN(CC)C(=O)COc1ccc2oc(-c3ccco3)cc(=O)c2c1` is -1.1%; for `CC1=NN(c2ccc(Cl)cc2)C(=O)C1C(c1ccccc1O)c1c(C)[nH]n(-c2ccc(Cl)cc2)c1=O` (configuration not stated) it is 82.4% (active); for `O=C(Cc1cccs1)N/N=C/C=C\c1ccco1` it is 26%. As for `S=C(Nc1ccc2nsnc2c1)N1CCCC1`, the inhibition was 17.9%. The figure for `O=S(=O)(Nc1ccc2c(c1)nc1n2CCN(Cc2ccccc2)C1)c1ccccc1` is -3.3%. For `Fc1ccc(NC(=S)Nc2ccc3nccnc3c2)cc1`, the inhibition is 25%. The figure for `COc1ccc(NCc2cc3ccccc3[nH]c2=O)cc1` is 46.4% (active).

For `Oc1ccc2ccccc2c1C=Nc1ccc(Cl)cn1`, the inhibition was 26.1%. As to `Cc1oc2c(c(C)cc3oc(=O)c(CC(=O)N[C@@H](C)C(=O)O)c(C)c32)c1C`, the inhibition is -7%. The figure for `CCOCCCNC1=C(Cl)C(=O)c2ccccc2C1=O` is 90.1% (active); for `Cn1c(NNC(=O)c2c(F)cccc2F)cc(=O)n(C)c1=O` it is 42.1% (active). The figure for `COc1cc([N+](=O)[O-])cc(/C=N/NC(=O)C(C)Nc2cccc3ccccc23)c1O` (configuration not stated) is -212%; for `CC1=NN(c2ccccc2)C(=O)/C1=C/c1ccc(Cl)cc1` it is 58.2% (active); for `Cc1[nH][nH]c(=O)c1C(c1c(C)[nH][nH]c1=O)c1cn(C)c2ccccc12` it is 102% (active). The figure for `COc1ccc2c(C)c(C(=O)NCC(C)O)oc2c1OC` (configuration not stated) is 6.4%; for `COc1cccc(OC)c1C(=O)N1CCNCC1` it is -1.1%. With `Cc1c(C(=O)O)c(C(=O)O)nc2ccc(N3CCOCC3)cc12`, the inhibition is -17.6%. The figure for `Cc1ccc(NC(=O)C2CCN(C(=O)c3ccco3)CC2)cc1` is 0.4%; for `CCOC(=O)C1CCN(C2=C(NS(=O)(=O)c3ccc(Br)cc3)C(=O)c3ccccc3C2=O)CC1` it is 91.9% (active); for `Cc1c(CC(=O)N2CCN(C(=O)C3COc4ccccc4O3)CC2)c(=O)oc2c(C)c(O)ccc12` (configuration not stated) it is 17.7%. The figure for `CCOc1cc(CNc2ccccc2SC)ccc1O` is 65.8% (active); for `O=C(O)c1cc2cccc(S(=O)(=O)N3CCOCC3)c2cc1O` it is -21.6%. The figure for `Cc1ccc(-c2[nH]ncc2/C=N/n2c(C)nc3ccccc3c2=O)cc1` is 66.8% (active); for `CC(C)(C)c1cnnn1-c1cccc([N+](=O)[O-])c1` it is 5.8%.

With `COc1ccc(-c2ccc(C(c3c(C)[nH][nH]c3=O)c3c(C)[nH][nH]c3=O)o2)c([N+](=O)[O-])c1`, the inhibition was 73.1% (active). The figure for `COc1ccc(CNC(=O)c2c(N)n(CCCN3CCOCC3)c3nc4ccccc4nc23)cc1` is 3.3%.

As for `Oc1ccc(C=Nc2cccc3ncccc23)c(O)c1`, the inhibition is 27.7%. The figure for `Clc1ccc(C2=CSC3=Nc4cccc5cccc(c45)N23)cc1` is 101% (active); for `CC1=NN(c2ccc(F)cc2)C(=O)C1C(c1cccc(O)c1)c1c(C)[nH]n(-c2ccc(F)cc2)c1=O` (configuration not stated) it is 89.4% (active). The figure for `C(=N\C(/N=C/c1ccco1)c1ccco1)/c1ccco1` is 30%; for `COc1ccc(S(=O)(=O)Nc2ccc(O)c3ccccc23)cc1` it is 48.3% (active); for `C/C(=N\NC(=O)c1cc(O)ccc1O)c1cccc(NC(=O)c2ccc(Cl)cc2)c1` it is 94.8% (active). Regarding `NC(N)=NS(=O)(=O)c1ccc(NC(=S)NC(=O)/C=C/c2ccco2)cc1`, the inhibition is 34.2%.

(Values after PubChem BioAssay AID2018 (Sanford-Burnham Center for Chemical Genomics, 2009).)
